Bioassay records (PubChem BioAssay)
In the library only some 3.1% were active in any assay of this set; here they are far more common.
BoNT A protease: inhibitors of Botulinum neurotoxin A light chain protease | AID 588499 | multiplex microsphere protease substrate cleavage, flow cytometry | 360,000 tested, 0.17% active | inhibition, % at 10 µM
PriA SSB inh: K. pneumoniae PriA-SSBct interaction inhibition | 430,000 tested, 0.6% active | AID 1272365 | inhibition, % at 33 µM | AlphaScreen SSBct-PriA binding, biotinylated peptide; in the data active = inhibition mostly above about 37%, no sharp cut-off; inactive = mostly below about 20%
BoNT-F LC inh: inhibitors of Botulinum neurotoxin F light chain protease. Multiplex microsphere protease cleavage assay, flow cytometry. inhibition, % at 10 µM. 360,000 tested, 0.22% active; in the data active = inhibition above about 35%, passing the limit was not always enough; inconclusive = no clear call, values can overlap the other calls
Anthrax LF inh2: blocks Bacillus anthracis lethal factor protease; P15917; multiplex microsphere protease cleavage assay, LF; inhibition, % at 10 µM; 360,000 tested, 0.12% active; AID 588501
Target sequence (P15917 whole entry, looked up): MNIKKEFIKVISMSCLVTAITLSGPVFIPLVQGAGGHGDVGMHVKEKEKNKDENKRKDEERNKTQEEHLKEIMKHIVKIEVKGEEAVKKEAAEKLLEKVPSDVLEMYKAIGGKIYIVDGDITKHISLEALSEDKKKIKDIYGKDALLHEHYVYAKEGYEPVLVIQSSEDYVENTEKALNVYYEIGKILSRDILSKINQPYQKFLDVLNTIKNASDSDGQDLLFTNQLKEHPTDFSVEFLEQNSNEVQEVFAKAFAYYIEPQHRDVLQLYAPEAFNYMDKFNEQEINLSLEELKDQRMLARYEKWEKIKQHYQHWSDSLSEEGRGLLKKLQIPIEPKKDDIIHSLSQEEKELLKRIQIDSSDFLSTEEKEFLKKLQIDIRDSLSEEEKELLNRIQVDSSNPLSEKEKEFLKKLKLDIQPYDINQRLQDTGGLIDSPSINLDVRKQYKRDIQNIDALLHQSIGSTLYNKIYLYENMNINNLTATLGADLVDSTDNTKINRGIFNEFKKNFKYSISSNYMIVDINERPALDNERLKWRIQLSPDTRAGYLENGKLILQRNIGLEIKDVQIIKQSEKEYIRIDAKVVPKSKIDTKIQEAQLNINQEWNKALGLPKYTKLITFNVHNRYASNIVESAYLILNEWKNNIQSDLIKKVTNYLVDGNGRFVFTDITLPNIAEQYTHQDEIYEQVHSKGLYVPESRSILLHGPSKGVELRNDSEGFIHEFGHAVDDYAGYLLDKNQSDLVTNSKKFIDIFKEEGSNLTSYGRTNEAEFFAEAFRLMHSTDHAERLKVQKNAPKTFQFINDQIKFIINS
Autofluor counter: counter-screen for toxin protease inhibitors: compound fluorescence. compound autofluorescence counterscreen, microsphere flow cytometry; active compounds read high. 360,000 tested, 3.1% active. AID 624483. fluorescence intensity (no concentration beside the values); in the data active = fluorescence intensity above about 16000; inconclusive = no clear call, values can overlap the other calls
Hits are given with their value; ! = a repeat was not active. Rule as the data show it, unless noted: active = inhibition above about 30%; inconclusive = no clear call, values can overlap the other calls; inactive = below that.

Results for COc1ccc(C(=O)Nc2cc(C)on2)cc1 ?
BoNT A protease: inactive; PriA SSB inh: inactive; BoNT-F LC inh: inactive; Anthrax LF inh2: inactive; Autofluor counter: 16745

Results for CCOC(=O)c1[nH]c(C)c(C(=O)Nc2ccc(Cl)cc2)c1C ?
BoNT A protease: inactive; PriA SSB inh: inactive; BoNT-F LC inh: inactive; Anthrax LF inh2: inactive; Autofluor counter: inactive

Results for Cc1ccc(S(=O)(=O)c2c(Nc3c(C)cccc3C)sc(C(=O)c3ccc4c(c3)OCO4)c2N)cc1 ?
PriA SSB inh: inactive

How did COc1cccc(NS(=O)(=O)c2cccc(F)c2)c1 do in these assays?
PriA SSB inh: inactive

What do the screens show for `O=S(=O)(c1cccc(F)c1)N1CCN(Cc2ccc3c(c2)OCO3)CC1`?
BoNT A protease: inactive; PriA SSB inh: inactive; BoNT-F LC inh: inactive; Anthrax LF inh2: inactive; Autofluor counter: 16310

Results for CS(=O)(=O)c1nc2ccccc2n1Cc1ccccc1 ?
BoNT A protease: inactive; PriA SSB inh: inactive; BoNT-F LC inh: inactive; Anthrax LF inh2: inactive; Autofluor counter: 23807

How did Cc1ccc(O)c(C(=O)c2cnc3c(c2)COc2ccc(C)cc2-3)c1 do in these assays?
BoNT A protease: inactive; PriA SSB inh: 39.4; BoNT-F LC inh: inactive; Anthrax LF inh2: inactive; Autofluor counter: inactive

Results for Cc1ccc(Nc2nc3c([nH]2)c(=O)n(C)c(=O)n3C)cc1 ?
BoNT A protease: inactive; PriA SSB inh: inactive; BoNT-F LC inh: inactive; Anthrax LF inh2: inactive; Autofluor counter: 20196

What do the screens show for `CN(C)CCNC(=O)C1CCCNC1=O` (configuration not stated)?
BoNT A protease: inconclusive; PriA SSB inh: inactive; BoNT-F LC inh: inactive; Anthrax LF inh2: inactive; Autofluor counter: 22891

Results for C[C@H](N)c1nnc(SCc2ccc(Cl)cc2Cl)o1 ?
BoNT A protease: inactive; PriA SSB inh: inactive; BoNT-F LC inh: inactive; Anthrax LF inh2: inactive; Autofluor counter: 25593

What do the screens show for `Cn1sc(NC(=O)c2ccccc2Cl)nc1=O`?
BoNT A protease: inactive; PriA SSB inh: inactive; BoNT-F LC inh: inactive; Anthrax LF inh2: inactive; Autofluor counter: 24069

Results for c1ccc(COc2cccc(CN3CCCCC3)c2)cc1 ?
BoNT A protease: inactive; PriA SSB inh: inactive; BoNT-F LC inh: inactive; Anthrax LF inh2: inactive; Autofluor counter: inactive

How did CCOC(=O)N1CCN(C(=O)CCc2csc(NC(=O)c3ccc(Cl)cc3)n2)CC1 do in these assays?
PriA SSB inh: inactive

Results for COc1ccc(NC(=O)CN2CCN(c3nccn3-c3ccc(C)cc3)CC2)cc1OC ?
PriA SSB inh: 37

What do the screens show for `O=C1CCCC2=C1C(c1cccs1)Nc1ccc3ncccc3c12` (configuration not stated)?
BoNT A protease: inconclusive; PriA SSB inh: inactive; BoNT-F LC inh: inactive; Anthrax LF inh2: inactive; Autofluor counter: 23605

What do the screens show for `Cc1ccc(C)c(S(=O)(=O)NCc2ccc(C(=O)O)cc2)c1`?
PriA SSB inh: inactive

How did COc1cnn(C(C)(C)C)c(=O)c1Cl do in these assays?
BoNT A protease: inconclusive; PriA SSB inh: inactive; BoNT-F LC inh: inactive; Anthrax LF inh2: inactive; Autofluor counter: 19156

Results for CC(=NNC(=S)N1CCCCC1)c1ccccn1 ?
BoNT A protease: inactive; BoNT-F LC inh: 73.2; Anthrax LF inh2: 87.1; Autofluor counter: inactive

What do the screens show for `COc1ccccc1Nc1nc(N)nc(CN2CCN(Cc3ccccc3)CC2)n1`?
BoNT A protease: inactive; PriA SSB inh: inactive; BoNT-F LC inh: inactive; Anthrax LF inh2: inactive; Autofluor counter: inactive

What do the screens show for `COc1ccc(-c2cc(C(=O)Nc3ccccc3SC)no2)cc1OC`?
BoNT A protease: inactive; PriA SSB inh: inactive; BoNT-F LC inh: inactive; Anthrax LF inh2: inactive; Autofluor counter: 23175

How did Cn1cnc(S(=O)(=O)Nc2ccccc2-c2csc(-c3ccccc3F)n2)c1 do in these assays?
PriA SSB inh: inactive

What do the screens show for `CCCN1CCCc2cc(CCNC(=O)C(=O)Nc3ccc(OC)c(Cl)c3)ccc21`?
PriA SSB inh: inactive

What do the screens show for `COc1ccc(N(CC(O)Cn2cc(/C=N\NC(N)=O)c3ccccc32)S(C)(=O)=O)cc1` (configuration not stated)?
PriA SSB inh: inactive

Results for O=C1C(Cl)=C(N2CCOCC2)C(=O)N1c1ccc(Br)cc1 ?
BoNT A protease: inactive; PriA SSB inh: inactive; BoNT-F LC inh: inactive; Anthrax LF inh2: 30.4; Autofluor counter: inactive

How did Cc1nn2c(N3CCN(C4CCCC4)CC3)cc(C(C)(C)C)nc2c1-c1ccccc1 do in these assays?
BoNT A protease: inconclusive; PriA SSB inh: inactive; BoNT-F LC inh: inactive; Anthrax LF inh2: inactive; Autofluor counter: 23963

Results for COC(=O)NNC(=O)c1ccccc1C ?
BoNT A protease: inconclusive; PriA SSB inh: inactive; BoNT-F LC inh: inactive; Anthrax LF inh2: inactive; Autofluor counter: 22876

Results for CN(C)S(=O)(=O)c1ccc(C(=O)N2CCSC(c3ccco3)CC2)cc1 (configuration not stated) ?
PriA SSB inh: inactive

Results for CCC(C)(C)NC(=O)CN(Cc1cccs1)C(=O)CNS(=O)(=O)c1ccc(C)cc1 ?
BoNT A protease: inactive; PriA SSB inh: inactive; BoNT-F LC inh: inactive; Anthrax LF inh2: inactive; Autofluor counter: 16739

Results for O=C(CSc1nnc(-c2cnccn2)n1Cc1ccco1)c1ccc2ccccc2c1 ?
BoNT A protease: inconclusive; PriA SSB inh: inactive; BoNT-F LC inh: inactive; Anthrax LF inh2: inactive; Autofluor counter: 21448

What do the screens show for `O=C(Nc1ncc(Cc2ccc(F)cc2)s1)c1ccccc1`?
PriA SSB inh: inactive

How did O=C(Nc1nc(-c2ccccn2)cs1)c1ccc(C(F)(F)F)cc1 do in these assays?
PriA SSB inh: inactive

What do the screens show for `Cc1cc(=O)[nH]c(-n2nc(C)c(CCC(=O)O)c2C)n1`?
PriA SSB inh: inactive

Results for O=C(c1ccccc1)c1ccc2nc(-c3ccco3)c(-c3ccco3)nc2c1 ?
BoNT A protease: 42; PriA SSB inh: inactive; BoNT-F LC inh: inactive; Anthrax LF inh2: inactive; Autofluor counter: inactive

How did COC(=O)c1c(Cl)c2n3ccccc3c(C)c(-c3ccccc3)c-2c1C(=O)OC do in these assays?
BoNT A protease: inactive; PriA SSB inh: inactive; BoNT-F LC inh: inactive; Anthrax LF inh2: inactive; Autofluor counter: inactive

What do the screens show for `CCc1c(C)c2ccc(OCC(N)=O)cc2oc1=O`?
BoNT A protease: inactive; PriA SSB inh: inactive; BoNT-F LC inh: inactive; Anthrax LF inh2: inactive; Autofluor counter: 24076

What do the screens show for `O/N=C1/C(=C\c2ccccc2)N2CCC1CC2`?
BoNT A protease: inactive; BoNT-F LC inh: inactive; Anthrax LF inh2: inactive; Autofluor counter: 19798

Results for O=C(CNS(=O)(=O)c1ccccc1)OCC(=O)c1ccc(OC(=O)c2ccccc2)cc1 ?
BoNT A protease: inconclusive; PriA SSB inh: inactive; BoNT-F LC inh: inactive; Anthrax LF inh2: inactive; Autofluor counter: 21032

How did O=C(Nc1ccccc1)NC1CS(=O)(=O)CC1O (configuration not stated) do in these assays?
BoNT A protease: inactive; PriA SSB inh: inactive; BoNT-F LC inh: inactive; Anthrax LF inh2: inactive; Autofluor counter: 22098

What do the screens show for `Cc1cc(C)cc(Nc2nc3c([nH]2)c(=O)n(C)c(=O)n3C)c1`?
BoNT A protease: inactive; PriA SSB inh: inactive; BoNT-F LC inh: inactive; Anthrax LF inh2: inactive; Autofluor counter: inactive
